# Assay results taken from PubChem BioAssay (Tox21).
# Values without a mark were called inactive. Inconclusive results are not listed. Entries that show only a call come without a potency. The source made the active and inactive calls. Unless noted, calls follow the shape of the dose curve; as a rule, active = well fitted curve in the direction sought with a large enough effect in the repeat runs; inconclusive = weak or mixed curves; inactive = no such curve, though single readings can be large; an effect the other way counts as inactive or inconclusive.
# How the values were obtained:
# [1] = qHTS assay to identify small molecule agonists of the TGF-beta/Smad signaling pathway - cell viability counter screen (AID 1346829); also: top concentration of the series differs between compounds; nearly all actives have a fitted effect of over 45% in size
# Outline: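 Compound-treated SBE-bla HEK 293T cells (5 hr, 37 C) were assessed for viability with CellTiter-Glo in parallel with the reporter read.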
# [2] = qHTS assay to identify small molecule agonists of the TGF-beta/Smad signaling pathway (AID 1346859; active = well fitted activation curve with a large enough effect in the signal ratio in the repeat runs, not every such curve was filed as active; the % refers to the signal ratio; also: series mostly up to about 77 µM)
# Outline: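 Each well held 4,000 SBE-bla HEK 293T cells incubated overnight before compound addition; 5 hr later the cleavable FRET substrate went on for 2 hr at room temperature, and fluorescence was read at two emissions.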
# [3] = target: Thyrotropin-releasing hormone receptor (Homo sapiens) (UniProt P34981); assay: qHTS assay to identify small molecule agonists of the thyrotropin-releasing hormone receptor (TRHR) signaling pathway (AID 1346891; calls by dose curve; also: series mostly up to about 58 µM)
# Outline: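 Screening of agonists relied on calcium signalling in HEK293 cells expressing human TRHR: dye loading 2 h at 37 °C preceded compound addition and a 3-min fluorescence time course.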
# [4] = Human pregnane X receptor (PXR) small molecule agonists, qHTS cell viability counter screen (AID 1346977); also: nearly all actives have a fitted effect of over 50% in size
# Outline: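 Tox21 qHTS format; PXR-Luc HepG2, 2,000/well, charcoal-stripped FBS 5%. Cpd exposure 24hr. Read: CellTiter-Fluor fluorescence, multiplexed with luciferase.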
# [5] = Caspase-3/7 induction in HepG2 cells by small molecules, qHTS assay (AID 1346978); also: nearly all actives have a fitted effect of over 15% in size
# Outline: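 Caspase-3/7 induction was measured by Caspase-Glo 3/7 luminescence (30 min, room temperature) after a 17 hr compound exposure of wild-type HepG2 cells seeded at 2,000 per well and pre-incubated 5 hr.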
# [6] = Caspase-3/7 induction in CHO-K1 cells by small molecules, qHTS cell viability counter screen (AID 1346979); also: nearly all actives have a fitted effect of over 35% in size
# Outline: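 CellTiter-Fluor viability check, qHTS format: wild-type CHO-K1, 16hr compound treatment, 1hr reagent incubation, fluorescence read.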
# [7] = Caspase-3/7 induction in CHO-K1 cells by small molecules, qHTS assay (AID 1346980); also: nearly all actives have a fitted effect of over 15% in size
# Outline: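 Luminescent Caspase-Glo 3/7 read (30min, room temperature) quantified apoptosis induction. Cells were wild-type CHO-K1, treated with compound for 17hr at 37 C and 5% CO2.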
# [8] = Caspase-3/7 induction in HepG2 cells by small molecules, qHTS cell viability counter screen (AID 1346981); also: series mostly up to about 92 µM; nearly all actives have a fitted effect of over 30% in size
# Outline: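 In this quantitative HTS counter screen, compounds delivered in DMSO were left on unmodified HepG2 cells for 16 hr at 37 C. Viability was then determined fluorometrically with CellTiter-Fluor, in parallel with caspase-3/7 induction in the same wells.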
# [9] = target: Nuclear receptor subfamily 1 group I member 2 (Homo sapiens) (UniProt O75469); assay: Human pregnane X receptor (PXR) small molecule agonists, qHTS assay (AID 1346982); also: nearly all actives have a fitted effect of over 35% in size; also: potency is read from the fitted curve at half-maximal effect
# Outline: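 Reporter HepG2 cells expressing PXR-Luc are cultured in charcoal-stripped FBS (5%), treated with compounds for 24 hr at 37 C, and assayed by ONE-Glo luminescence after 30 min at room temperature.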
# [10] = target: Cytochrome P450 2D6 (Homo sapiens) (UniProt P10635); assay: Cytochrome P450 Family 2 Subfamily D Member 6 (CYP2D6) small molecule antagonists: luciferase reporter qHTS assay (AID 1671196); also: nearly all actives have a fitted effect of over 50% in size; also: potency is read from the fitted curve at half-maximal effect
# Outline: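 Test chemicals meet CYP2D6 plus proluciferin substrate (10 min, RT); NADPH regenerating solution then drives turnover for 1 h. Detection reagent halts the reaction; luminescence measured after 20 min.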
# [11] = target: Cytochrome P450 2C19 (Homo sapiens) (UniProt P33261); assay: Cytochrome P450 Family 2 Subfamily C Member 19 (CYP2C19) small molecule antagonists: luciferase reporter qHTS assay (AID 1671197); also: nearly all actives have a fitted effect of over 65% in size; also: potency is read from the fitted curve at half-maximal effect
# Outline: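 P450-Glo CYP2C19 screening system; proluciferin substrate; DMSO compound stocks; 10 min RT preincubation; NADPH regeneration, 1 h at 37C; luciferin detection reagent, 20 min RT; luminescence as RLU.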
# [12] = target: Cytochrome P450 2C9 (Homo sapiens) (UniProt P11712); assay: Cytochrome P450 Family 2 Subfamily C Member 9 (CYP2C9) small molecule antagonists: luciferase reporter qHTS assay (AID 1671198); also: nearly all actives have a fitted effect of over 50% in size; also: potency is read from the fitted curve at half-maximal effect
# Outline: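 Enzyme-substrate mix preincubated with compound 10 min at room temperature; reaction started with NADPH regeneration solution, 1 h 37C. Luminescent luciferin product read after 20 min detection reagent.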
# [13] = target: Cytochrome P450 1A2 (Homo sapiens) (UniProt P05177); assay: Cytochrome P450 Family 1 Subfamily A Member 2 (CYP1A2) small molecule antagonists: luciferase reporter qHTS assay (AID 1671199); also: nearly all actives have a fitted effect of over 50% in size; also: potency is read from the fitted curve at half-maximal effect
# Outline: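 Steps: enzyme-substrate mix dispensed; test compounds and furafylline control pinned in; 10 min room temperature; NADPH regeneration solution added, 1 h; reaction stopped with luciferin detection reagent; luminescence read after 20 min.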
# [14] = target: Voltage-gated inwardly rectifying potassium channel KCNH2 (Homo sapiens) (UniProt Q12809); assay: Human Ether-a-go-go-Related Gene (hERG) channel small molecule antagonists: fluorescence cell-based qHTS assay (AID 1671200)
# Outline: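 Kinetic two-minute fluorescence traces, sampled at 1 s, were collected following thallium stimulus of U2OS cells (1000 per well) that had been cultured overnight at 37 C and loaded with FluxOR II.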
# [15] = target: Cytochrome P450 3A4 (Homo sapiens) (UniProt P08684); assay: Cytochrome P450 Family 3 Subfamily A Member 4 (CYP3A4) small molecule antagonists: luciferase reporter qHTS assay (AID 1671201)
# Outline: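 Proluciferin-to-luciferin conversion by CYP3A4, NADPH-regenerated, 1 h RT; luminescence read as RLU. Ketoconazole as control.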
# [16] = target: Nuclear receptor subfamily 1 group I member 2 (Rattus norvegicus) (UniProt Q9R1A7); assay: Rat pregnane X receptor (rPXR) activation by small molecules, qHTS assay (AID 1346983); details: rPXR luciferase reporter cells, One-Glo luminescence, 24 h; hits give high values; also: nearly all actives have a fitted effect of over 20% in size
# Outline: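 Luminescent readout (One-Glo luciferase, 30 min room temperature) followed 24 hr compound treatment at 37 C of rPXR cells plated 2,000 per well and preincubated 5hr; qHTS format with compounds delivered in DMSO.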
# [17] = target: Nuclear receptor subfamily 1 group I member 2 (Homo sapiens) (UniProt O75469); assay: CYP3A4 induction through human pregnane X receptor (PXR) by small molecules, qHTS assay (AID 1346984); also: nearly all actives have a fitted effect of over 40% in size
# Outline: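 Induction measured in HepG2-based DPX-2 cells co-expressing human PXR and a CYP3A4 promoter-driven luciferase. After a 24-hour compound exposure, cells received CYP3A4 luciferin substrate at 3uM final for 3 hours, and light output was then recorded.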
# [18] = target: Nuclear receptor subfamily 1 group I member 2 (Homo sapiens) (UniProt O75469); assay: Human pregnane X receptor (PXR) activation by small molecules, qHTS assay (AID 1346985); also: nearly all actives have a fitted effect of over 40% in size
# Outline: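 DPX-2 cells (HepG2 co-transfected with a PXR response element and a CYP3A4-promoter luciferase construct) were seeded at 2,000 per well, rested 5 hr at 37C, then exposed to DMSO-dissolved compounds for 24 hr. Activation was read as luciferase luminescence.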
# [19] = target: Thyrotropin-releasing hormone receptor (Homo sapiens) (UniProt P34981); assay: qHTS assay to identify small molecule antagonists of the thyrotropin-releasing hormone receptor (TRHR) signaling pathway (AID 1346877; active = well fitted inhibition curve with a large enough effect in the repeat runs, not every such curve was filed as active; also: series mostly up to about 51 µM)
# Outline: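 Kinetic fluorescence (3 min, 1 s resolution) following stimulation with TRH at 1 nM final; HEK293 cells bearing human TRHR; 5 min compound preincubation at RT; concentration-response over 15 points, triplicates.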
# Chain of Thyrotropin-releasing hormone receptor (Homo sapiens) (P34981 whole entry, looked up): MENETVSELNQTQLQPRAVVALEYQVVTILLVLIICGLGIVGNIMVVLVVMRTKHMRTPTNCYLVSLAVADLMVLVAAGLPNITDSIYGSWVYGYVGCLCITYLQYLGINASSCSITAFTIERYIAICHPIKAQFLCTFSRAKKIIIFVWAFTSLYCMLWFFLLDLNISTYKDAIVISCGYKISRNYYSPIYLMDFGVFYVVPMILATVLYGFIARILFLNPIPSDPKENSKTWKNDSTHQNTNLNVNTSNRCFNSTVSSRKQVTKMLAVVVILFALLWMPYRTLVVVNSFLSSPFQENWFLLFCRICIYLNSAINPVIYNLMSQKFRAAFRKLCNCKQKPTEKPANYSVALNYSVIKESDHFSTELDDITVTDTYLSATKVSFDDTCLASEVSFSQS
# Chain of Cytochrome P450 2C9 (Homo sapiens) (P11712 whole entry, looked up): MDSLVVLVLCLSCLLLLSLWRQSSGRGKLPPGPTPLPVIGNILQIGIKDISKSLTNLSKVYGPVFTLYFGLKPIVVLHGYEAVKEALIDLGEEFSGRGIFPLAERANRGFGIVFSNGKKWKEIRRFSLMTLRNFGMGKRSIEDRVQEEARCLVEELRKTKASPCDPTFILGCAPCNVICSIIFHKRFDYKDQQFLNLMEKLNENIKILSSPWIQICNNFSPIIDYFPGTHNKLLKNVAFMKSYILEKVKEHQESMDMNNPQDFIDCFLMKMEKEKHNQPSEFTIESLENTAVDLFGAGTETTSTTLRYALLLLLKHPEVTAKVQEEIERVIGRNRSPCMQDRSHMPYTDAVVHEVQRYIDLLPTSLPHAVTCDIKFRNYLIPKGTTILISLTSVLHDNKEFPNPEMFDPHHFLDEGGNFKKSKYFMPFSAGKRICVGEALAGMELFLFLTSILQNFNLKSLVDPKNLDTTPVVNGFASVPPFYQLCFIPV
# Chain of Cytochrome P450 3A4 (Homo sapiens) (P08684 whole entry, looked up): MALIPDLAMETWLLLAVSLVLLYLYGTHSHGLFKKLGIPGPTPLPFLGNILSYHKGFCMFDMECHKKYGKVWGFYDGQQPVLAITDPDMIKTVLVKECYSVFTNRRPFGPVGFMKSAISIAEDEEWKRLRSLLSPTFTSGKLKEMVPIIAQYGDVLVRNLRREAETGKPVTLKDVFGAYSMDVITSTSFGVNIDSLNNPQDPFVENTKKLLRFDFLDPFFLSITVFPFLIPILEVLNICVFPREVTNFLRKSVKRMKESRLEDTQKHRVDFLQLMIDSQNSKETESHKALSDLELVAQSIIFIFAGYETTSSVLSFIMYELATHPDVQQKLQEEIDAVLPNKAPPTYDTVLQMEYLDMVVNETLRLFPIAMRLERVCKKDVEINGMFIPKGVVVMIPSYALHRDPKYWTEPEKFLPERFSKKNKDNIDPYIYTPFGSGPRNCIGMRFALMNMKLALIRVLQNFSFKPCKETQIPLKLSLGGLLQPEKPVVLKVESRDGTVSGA
# Chain of Nuclear receptor subfamily 1 group I member 2 (Rattus norvegicus) (Q9R1A7 whole entry, looked up): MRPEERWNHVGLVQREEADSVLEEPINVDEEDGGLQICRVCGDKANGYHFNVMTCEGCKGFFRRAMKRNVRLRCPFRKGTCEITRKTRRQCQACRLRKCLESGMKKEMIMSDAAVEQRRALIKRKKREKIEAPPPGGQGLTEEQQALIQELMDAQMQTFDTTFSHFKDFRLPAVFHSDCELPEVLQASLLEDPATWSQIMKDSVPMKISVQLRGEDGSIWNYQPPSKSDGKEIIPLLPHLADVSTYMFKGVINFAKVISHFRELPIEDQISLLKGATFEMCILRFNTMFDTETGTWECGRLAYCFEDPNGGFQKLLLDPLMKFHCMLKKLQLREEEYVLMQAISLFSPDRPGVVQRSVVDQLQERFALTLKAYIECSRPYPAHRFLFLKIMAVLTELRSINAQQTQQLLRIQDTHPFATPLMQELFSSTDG
# Chain of Cytochrome P450 1A2 (Homo sapiens) (P05177 whole entry, looked up): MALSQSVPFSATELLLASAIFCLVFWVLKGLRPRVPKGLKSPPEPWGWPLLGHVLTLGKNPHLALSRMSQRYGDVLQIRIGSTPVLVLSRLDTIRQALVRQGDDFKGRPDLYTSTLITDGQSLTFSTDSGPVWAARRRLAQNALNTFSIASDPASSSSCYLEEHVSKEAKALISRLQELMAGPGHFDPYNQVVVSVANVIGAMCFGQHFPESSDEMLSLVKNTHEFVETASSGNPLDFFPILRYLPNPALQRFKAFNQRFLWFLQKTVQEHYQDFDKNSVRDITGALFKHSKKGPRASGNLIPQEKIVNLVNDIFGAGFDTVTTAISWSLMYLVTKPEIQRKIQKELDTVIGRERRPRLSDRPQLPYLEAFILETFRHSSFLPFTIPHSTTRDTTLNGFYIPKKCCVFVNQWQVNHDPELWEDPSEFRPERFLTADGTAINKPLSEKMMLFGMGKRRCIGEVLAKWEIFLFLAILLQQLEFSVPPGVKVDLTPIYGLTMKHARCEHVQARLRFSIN
# Chain of Cytochrome P450 2C19 (Homo sapiens) (P33261 whole entry, looked up): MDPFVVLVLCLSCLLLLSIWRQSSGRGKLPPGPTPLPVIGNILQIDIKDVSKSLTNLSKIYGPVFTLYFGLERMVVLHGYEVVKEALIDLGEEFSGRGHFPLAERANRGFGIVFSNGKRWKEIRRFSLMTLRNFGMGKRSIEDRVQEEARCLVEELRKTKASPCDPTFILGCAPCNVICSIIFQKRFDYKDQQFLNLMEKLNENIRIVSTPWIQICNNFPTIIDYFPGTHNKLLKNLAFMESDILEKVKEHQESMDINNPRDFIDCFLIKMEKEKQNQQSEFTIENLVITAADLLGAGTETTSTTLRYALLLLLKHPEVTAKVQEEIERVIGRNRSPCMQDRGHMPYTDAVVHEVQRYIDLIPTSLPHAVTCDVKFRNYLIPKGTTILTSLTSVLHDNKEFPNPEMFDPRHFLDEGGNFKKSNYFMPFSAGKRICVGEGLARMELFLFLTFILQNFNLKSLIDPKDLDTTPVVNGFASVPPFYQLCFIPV
# Chain of Voltage-gated inwardly rectifying potassium channel KCNH2 (Homo sapiens) (Q12809 whole entry, looked up): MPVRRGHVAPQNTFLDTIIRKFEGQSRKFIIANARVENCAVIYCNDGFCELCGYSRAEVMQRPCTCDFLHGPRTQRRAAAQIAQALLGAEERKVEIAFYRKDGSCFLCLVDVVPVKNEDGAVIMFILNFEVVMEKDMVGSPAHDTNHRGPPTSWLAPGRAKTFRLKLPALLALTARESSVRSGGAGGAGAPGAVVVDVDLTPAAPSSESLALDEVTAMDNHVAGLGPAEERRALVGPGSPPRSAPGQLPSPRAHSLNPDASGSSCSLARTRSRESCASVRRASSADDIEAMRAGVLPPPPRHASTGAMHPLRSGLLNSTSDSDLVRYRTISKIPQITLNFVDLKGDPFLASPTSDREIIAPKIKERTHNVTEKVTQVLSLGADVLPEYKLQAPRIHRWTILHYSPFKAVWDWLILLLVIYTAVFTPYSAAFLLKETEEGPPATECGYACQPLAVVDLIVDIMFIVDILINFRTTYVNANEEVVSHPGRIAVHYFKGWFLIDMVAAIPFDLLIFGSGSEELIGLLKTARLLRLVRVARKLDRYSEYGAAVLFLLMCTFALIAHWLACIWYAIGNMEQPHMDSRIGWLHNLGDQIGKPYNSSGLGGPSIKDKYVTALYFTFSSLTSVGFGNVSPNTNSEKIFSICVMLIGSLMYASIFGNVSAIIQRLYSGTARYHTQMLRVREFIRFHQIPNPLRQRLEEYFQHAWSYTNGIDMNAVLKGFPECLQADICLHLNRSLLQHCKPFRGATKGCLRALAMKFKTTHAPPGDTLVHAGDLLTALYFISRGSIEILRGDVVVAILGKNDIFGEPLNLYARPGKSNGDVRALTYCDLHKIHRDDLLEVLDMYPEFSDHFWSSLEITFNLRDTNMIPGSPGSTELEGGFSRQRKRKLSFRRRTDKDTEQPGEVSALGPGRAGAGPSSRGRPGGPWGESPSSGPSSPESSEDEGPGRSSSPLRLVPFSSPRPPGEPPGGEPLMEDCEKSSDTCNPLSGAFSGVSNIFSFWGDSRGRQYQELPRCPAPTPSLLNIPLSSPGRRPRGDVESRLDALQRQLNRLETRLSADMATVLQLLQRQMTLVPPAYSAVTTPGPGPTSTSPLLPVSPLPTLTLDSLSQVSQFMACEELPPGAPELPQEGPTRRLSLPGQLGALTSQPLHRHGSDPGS
# Chain of Nuclear receptor subfamily 1 group I member 2 (Homo sapiens) (O75469 whole entry, looked up): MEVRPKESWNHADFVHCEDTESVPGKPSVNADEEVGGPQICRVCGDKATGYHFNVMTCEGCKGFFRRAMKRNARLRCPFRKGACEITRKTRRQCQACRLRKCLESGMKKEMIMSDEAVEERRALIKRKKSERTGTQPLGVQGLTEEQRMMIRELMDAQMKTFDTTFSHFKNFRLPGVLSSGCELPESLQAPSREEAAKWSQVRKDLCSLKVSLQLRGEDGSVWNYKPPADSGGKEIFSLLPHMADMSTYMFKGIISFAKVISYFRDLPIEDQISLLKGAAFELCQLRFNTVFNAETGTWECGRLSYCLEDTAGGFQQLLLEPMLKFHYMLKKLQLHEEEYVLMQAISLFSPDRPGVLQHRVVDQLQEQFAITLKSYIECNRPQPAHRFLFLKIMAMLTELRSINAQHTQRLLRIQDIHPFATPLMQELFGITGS
# Chain of Cytochrome P450 2D6 (Homo sapiens) (P10635 whole entry, looked up): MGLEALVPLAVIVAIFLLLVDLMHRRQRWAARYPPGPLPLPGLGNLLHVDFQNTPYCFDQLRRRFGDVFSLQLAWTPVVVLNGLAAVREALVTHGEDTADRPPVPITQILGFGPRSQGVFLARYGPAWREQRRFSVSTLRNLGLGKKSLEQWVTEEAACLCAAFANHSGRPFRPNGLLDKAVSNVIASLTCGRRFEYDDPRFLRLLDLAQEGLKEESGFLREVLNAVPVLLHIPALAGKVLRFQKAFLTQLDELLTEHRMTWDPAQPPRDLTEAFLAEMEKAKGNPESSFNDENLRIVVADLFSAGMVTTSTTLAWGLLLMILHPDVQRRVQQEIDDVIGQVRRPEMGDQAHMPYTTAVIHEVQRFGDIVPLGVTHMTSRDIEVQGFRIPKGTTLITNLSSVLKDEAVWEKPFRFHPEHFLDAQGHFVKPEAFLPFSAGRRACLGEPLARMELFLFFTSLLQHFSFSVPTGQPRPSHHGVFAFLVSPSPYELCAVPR
SMILES,outcome [1],outcome [2],outcome [3],outcome [4],outcome [5],Potency [6],outcome [7],outcome [8],Potency [9],Potency [10],Potency [11],Potency [12],Potency [13],Potency [14],Potency [15],max activation [16] [%],Potency [17],Potency [18],outcome [19]
CCCCOC(=O)C(C)O (centres undefined),inactive,inactive,inactive,inactive,inactive,inactive,inactive,inactive,inactive,inactive,inactive,inactive,inactive,inactive,inactive,,,,
CC(C)OC(=O)OCOP(=O)(CO[C@H](C)Cn1cnc2c(N)ncnc21)OCOC(=O)OC(C)C,inactive,inactive,,inactive,inactive,inactive,inactive,inactive,inactive,inactive,inactive,,inactive,inactive,,-6.83,inactive,inactive,
COP(=O)(O)OP(=O)(O)OC,inactive,inactive,inactive,inactive,inactive,inactive,inactive,inactive,inactive,,inactive,inactive,,inactive,,,,,
CC(=O)OC(C)=O,inactive,inactive,inactive,inactive,,inactive,inactive,inactive,inactive,inactive,72.3 µM (active),inactive,,inactive,inactive,,,,
Cc1c(C(=O)c2c[nH]n(C)c2=O)ccc(S(C)(=O)=O)c1C1=NOCC1,inactive,inactive,inactive,inactive,inactive,inactive,inactive,inactive,inactive,inactive,,12.9 µM (active),14.5 µM (active),inactive,,,,,
CC(C)=CCC[C@@](C)(O)[C@H]1CC=C(C)CC1,inactive,inactive,,inactive,inactive,inactive,inactive,inactive,29.8 µM (active),inactive,8.71 µM (active),17.4 µM (active),,inactive,,1.39,inactive,inactive,
CCC(=O)c1c(O)cc(O)cc1O,inactive,inactive,,inactive,inactive,inactive,inactive,inactive,inactive,27.5 µM (active),inactive,13.8 µM (active),12.9 µM (active),inactive,,,inactive,inactive,
CC(C)COC(=O)c1ccccc1,inactive,inactive,inactive,,inactive,inactive,inactive,inactive,inactive,inactive,inactive,inactive,,inactive,inactive,,,,
O=C(CCCl)NCCc1ccccc1,inactive,inactive,inactive,inactive,inactive,inactive,inactive,inactive,inactive,,inactive,inactive,inactive,inactive,inactive,,,,
O=C[O][Al]([O]C=O)[O]C=O,inactive,inactive,inactive,inactive,inactive,inactive,inactive,inactive,inactive,inactive,inactive,inactive,,inactive,,,,,
[O-][n+]1cccc(/C(Cl)=N/OC[C@@H](O)CN2CCCCC2)c1,inactive,inactive,inactive,inactive,inactive,inactive,inactive,inactive,inactive,15.5 µM (active),,inactive,,inactive,,,,,
CCc1occc(=O)c1O,inactive,inactive,,,inactive,inactive,inactive,inactive,inactive,inactive,inactive,inactive,inactive,inactive,inactive,,,,
CCCCCC/C=C/C(=O)OC,inactive,inactive,,,inactive,inactive,inactive,inactive,inactive,inactive,inactive,inactive,inactive,inactive,inactive,,,,
Cc1cc(-c2ccccc2)nnc1NCCN1CCOCC1,inactive,inactive,,inactive,inactive,inactive,inactive,inactive,inactive,8.71 µM (active),inactive,,inactive,inactive,,,,,
C=Cc1ccc(C(C)(C)C)cc1,inactive,inactive,,,inactive,inactive,inactive,inactive,inactive,inactive,inactive,inactive,inactive,inactive,inactive,,,,
OC[C@H]1O[C@@H](O[C@@H]2[C@@H](CO)O[C@](O)(CO)[C@H]2O)[C@H](O)[C@@H](O)[C@H]1O,,inactive,inactive,inactive,inactive,inactive,inactive,inactive,inactive,inactive,inactive,inactive,inactive,inactive,inactive,-1.58,inactive,inactive,inactive
O=C1OCCO1,inactive,,,inactive,inactive,inactive,inactive,inactive,inactive,inactive,,inactive,42.2 µM (active),inactive,inactive,,,,inactive
CCN(CC)CCN,inactive,inactive,,,inactive,inactive,inactive,inactive,inactive,inactive,inactive,inactive,inactive,inactive,,,,,
